From PubChem BioAssay (NCI)
The panel holds about 83,000 compounds, 20% with a hit somewhere; the sample as a whole holds those more often.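 Activity criterion: percent growth below 10, measured after cells in 96-well plates were exposed to a single compound concentration for 48 hours.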 Unmarked numbers belong to inactive results.

Each compound was assayed on SNB-19 CNS (assay: NCI-60 one-dose screen, 48 h (100 = growth as untreated, 0 = no growth, -100 = all killed)). Details: 10 µM unless noted.
Method: Growth inhibition of the SNB-19 human tumor cell line is measured as a screen for anti-cancer activity. Cells are grown in 96 well plates and exposed to the test compound for 48 hours. Compounds are tested at a single concentration, which is 10^-5 M for most compounds. The reported endpoint is percent growth (GI% or GIPRCNT), where numbers from 0 - 100% represent growth inhibition, and numbers from -100% - 0 represent cell death. For example, a value of 40 represents 60% growth inhibition. A value of 0 means no net growth occurred over the course of the experiment. A value of -40 indicates 40% of cells at the beginning of the experiment died by the end of the experiment. A value of -100 means all cells are dead at the end of the experiment.
NCI-60 Human Tumor Cell Lines Screen was performed using the standard one-dose NCI protocol, which is described in more detail at https://dtp.cancer.gov/discovery_development/nci-60/default.htm.
Compounds with GIPRCNT values below 10 were considered active. Activity score was based on GIPRCNT using the following formula: […]
Score is 0 for GIPRCNT values of 100 or above, 50 for GIPRCNT values of 0, and 100 for GIPRCNT values of -100.
`O=C(Cc1ccc(/C=C/C(=O)c2ncc[nH]2)cc1)Nc1cc(F)c(F)c(F)c1` gave a growth of 43.4%. Compound `CC(C)n1c2ccc(Br)cc2c2c3c(c4c5ccccc5ccc4c21)C(=O)NC3=O` has a growth of 102%. Compound `O=C(c1ccc(Br)cc1)C(Br)C(c1ccc(Cl)cc1)C(c1ccccc1)[N+](=O)[O-]` (stereo not given) has a growth of 93.9%. Work on `CC[C@H](Nc1nc(N)nc(C)c1C#N)c1nc2cccc(CN(C)c3ncc(C(=O)NO)cn3)c2c(=O)n1-c1ccccc1` yielded a growth of 11%. `Clc1ccc2nn3c4ccccc4c(OCCN4CCOCC4)nc3c2c1` showed a growth of 81.1%. Work on `COCCn1cc(-c2nc(-c3cc4cccnc4n3C)cs2)c2ccccc21` yielded a growth of 63.5%. `O=C1Nc2ccccc2/C1=N/N1C(=O)CN(CCCl)C1=O` showed a growth of 97.1%. `Cc1ccc2cnc(N)c(C#Cc3cc(C(=O)Nc4ccc(CN5CCN(C)CC5)c(C(F)(F)F)c4)cnc3C)c2c1` was tested, and the growth was 17.4%. Compound `COc1cc(C=Nc2oc(-c3ccccc3)c(-c3ccccc3)c2C#N)cc(CN2CCCC2)c1O` has a growth of 94.6%. `Cc1ccc(S(=O)(=O)c2nc(-c3ccccc3)oc2SCC(N)=O)cc1` gave a growth of 99.5%. In the case of `CN1CCOCCN(C)Cc2ccc3ccc(cc3c2)CN(C)CCOCCN(C)Cc2ccc3ccc(cc3c2)C1`, the growth is reported as 86.5%. Work on `Cc1ccc2nc(-c3ccc(C(=O)N/N=C/c4ccc([N+](=O)[O-])cc4)cc3)[nH]c2c1` yielded a growth of 104%. `CS(=O)/C(C#N)=C\C=C\c1cccc(Cl)c1` (stereo not given) showed a growth of 27.2%. For `CN(C)/C(N)=N/N=C(\c1ccccc1)c1ccccn1`, the growth was 106%. With `O=c1cc(C(F)(F)F)c2cc(-c3cc4ccccc4c(=O)o3)c(O)cc2o1` the growth was 67.7%. Compound `COC(=O)c1nc(-c2ccccc2)oc1S(=O)(=O)N1CCCC(C)C1` (stereo not given) has a growth of 91.5%. `Nc1cccc(-c2ccc(COc3ccc(CC4SC(=O)NC4=O)cc3)cc2)c1` (stereo not given) showed a growth of 69.3%. `O=[N+]([O-])c1ccccc1Sc1ccccc1[N+](=O)[O-]` showed a growth of 106%. `O=C(Nc1cccnc1Nc1ccccc1)c1cn(Cc2cccc(Oc3ccccc3)c2)nn1` was tested, and the growth was 64.5%. In the case of `CSc1ccc(N2C(=N)C(=S)N(c3ccc(C)cc3)C2=O)cc1`, the growth is reported as 101%. With `O=C(O)c1cn(C2CC2)c2cc(N3CCN(C(=O)N4CCOCC4)CC3)c(F)cc2c1=O` the growth was 105%. `Cc1cc(C(=O)CCCC(=O)c2cc(C)c(O)c(C)c2)cc(C)c1O` showed a growth of 88.1%. In the case of `Cc1ccc(S(=O)(=O)OC[C@]23CCC(C)(C)C[C@H]2C2=CC[C@@H]4[C@@]5(C)CCCNC(C)(C)[C@@H]5CC[C@@]4(C)[C@]2(C)CC3)cc1`, the growth is reported as 85.7%. With `c1ccc(-c2nc3ccccc3[nH]2)c(OCCCCCOc2ccccc2-c2nc3ccccc3[nH]2)c1` the growth was 91.7%. `COc1ccc(-c2cn(Cc3cc4ccccc4s3)nn2)cc1OCCN1CCCCC1` was tested, and the growth was 86.3%. With `COc1c2c(cc3c1C(=O)N[C@@H]1[C@@H](O)[C@@H](O)[C@H](O)C[C@@H]31)OCCO2` the growth was 102%. In the case of `COC12C=C/C(=C(/C(=O)OCCSc3ccnn3C)C(=O)CCCCCCCCC3(OC)C=C/C(=C(/C(=O)OCCSc4ccnn4C)C(=O)CCCCCCCC1)O3)O2`, the growth is reported as 32.9%. In the case of `Cc1ccc2c(/C=C/C(=O)c3cc(CN4CCOCC4)c(O)c4nc(C)ccc34)cc(CN3CCOCC3)c(O)c2n1`, the growth is reported as 36.4%. In the case of `CCOc1ccc(NC(=O)Nc2ccc(OCC)cc2)cc1`, the growth is reported as 107%. For `C=C(C)[C@@H]1CC[C@]2(C(=O)Nc3ccccn3)CC[C@]3(C)[C@H](CC[C@@H]4[C@@]5(C)CCCNC(C)(C)[C@@H]5CC[C@]43C)[C@@H]12`, the growth was 25%. `O=C(Nc1nc(Cl)nc(Nc2ccc(N3CCOCC3=O)cc2)n1)c1ccc(Cl)s1` gave a growth of 88.2%. Compound `CCOC(=O)/C(=C(/C)NCC(C)C)c1cc(O)c(O)c2c(C)cc(=O)[nH]c12` has a growth of 50.9%. Work on `CNC(=O)c1cc(Oc2ccc3c(c2)sc2nc(-c4cc(C(F)(F)F)cc(C(F)(F)F)c4)cn23)ccn1` yielded a growth of 62.8%. In the case of `COc1cc(/C=C/C(=O)c2cc(OC)c(OC)c(OC)c2)ccc1Oc1nc2c(c(=O)n(C)c(=O)n2C)n1C`, the growth is reported as 18.7%. `CN1C(=O)/C(=C/c2ccc(C(=O)Nc3ncc(Cc4cccc(C(F)(F)F)c4)s3)cc2)SC1=S` was tested, and the growth was 61.5%. Compound `Oc1c(I)cc(I)cc1CN(Cc1ccccn1)Cc1ccccn1` has a growth of 22.3%. `Cc1cccc(N2C(=O)/C(=C/C(Cl)=C/c3ccc([N+](=O)[O-])cc3)SC2=S)c1C` gave a growth of 26.3%. Work on `CN(C)c1ccc(C(=S)c2ccc(N(C)C)cc2)cc1` yielded a growth of 72.6%. In the case of `COc1cc(Cc2cc(-c3ccccc3)nn(Cc3ccccc3)c2=O)cc(OC)c1OC`, the growth is reported as 51.7%. `C=CN(C(=O)N1CCN(c2cc3c(cc2F)c(=O)c(C(=O)O)cn3C2CC2)CC1)c1nc(-c2ccccc2)cs1` gave a growth of 96%.
